Reference: PubChem BioAssay (EPA / NIEHS)
Activity calls are given as the source filed them. The calls were made as follows: active = hit-call score of the fitted dose curve at least 0.9, where 1 is the maximum; inactive = score below 0.9.

Read-out: Matrix Metallopeptidase 1 (MMP1), MMP1 (gene 4312)
Test: BSK_MyoF_MMP1: BioMAP Diversity Plus: MyoF Assay for Matrix Metallopeptidase 1 (MMP1) Biomarker Activity (AID 2284268)
Conditions: primary human lung fibroblasts
Experimental: BSK_MyoF is a cell-based, multiplexed-readout assay that uses lung fibroblasts, […], with measurements taken at 24 hours after chemical dosing in a microplate: 96-well plate.BSK_MyoF_MMP1 is an assay component measured in the BSK_MyoF assay. It measures […] antibody related to regulation of gene expression using ELISA technology.Data from the assay component BSK_MyoF_MMP1 was analyzed at the endpoint, BSK_MyoF_MMP1, in the positive analysis fitting direction relative to DMSO as the negative control and baseline of activity. Using a type of binding reporter, gain or loss-of-signal activity can be used to understand protein changes. To generalize the intended target to other relatable targets, this assay endpoint is annotated to the 'protease' intended target family, where the subfamily is 'matrix metalloproteinase'.
The levels of cell surface (or secreted, indicated by the prefix "s") biomarker endpoints were measured by ELISA. Overt cytotoxicity to cells in confluent adherent cultures (all systems other than the BT system) was assessed by measuring total protein levels using sulforhodamine B (SRB) staining in parallel cultures at the time of biomarker measurements, indicated as SRB endpoints. For proliferation assays for adherent cell types, individual cell types are cultured at sub-confluence and relative cell numbers quantified by SRB staining at time points optimized for each system (48 h: 3C and CASM3C systems; 72 h: BT and HDF3CGF systems; 96 h: SAg system). SRB was performed by staining cells with 0.1% SRB after fixation with 10% TCA and reading wells at 560 nm.Viability and proliferation of PBMC (T cells) was quantified by Alamar Blue reduction for the SAg and BT systems. For PBMC viability (referred to as PBMC Cytotoxicity within the assay endpoint names), cells were plated (75,000/well in a 96-well plate) and then chemical samples added for 1 h before addition of activators, SEB and TSST-1 (20 ng/mL final concentration each). Cells were incubated for 90 h. Then, Alamar Blue (20 uL/well) (Invitrogen, Cat DAL1100) was added for 6 h, and the plates were read with a fluorescence microplate reader at 546/580 nm (excitation/emission). For PBMC proliferation, cells were plated and activated as above but incubated for only 16 h prior to addition of Alamar Blue. Plates were read after 6 h.

Row | SMILES | outcome | AC50
1 | CCCCCCCCC=O | inactive | 
2 | CCCCC/C=C/C=C/C=O | inactive | 
3 | Nc1cc([N+](=O)[O-])ccc1Cl | inactive | 
4 | CNC[C@H](O)c1cccc(O)c1 | inactive | 
5 | CN(CCOc1ccc(CC2SC(=O)NC2=O)cc1)c1ccccn1 (stereo not drawn) |  | 20 µM (active)
6 | Cc1ccc(O)c(C(C)(C)C)c1 | inactive | 
7 | COC(=O)c1ccc(C)cc1 | inactive | 
8 | O=C(O)c1cn(-c2ccc(F)cc2)c2cc(N3CCNCC3)c(F)cc2c1=O | inactive | 
9 | CC1COc2ccccc2N1C(=O)C(Cl)Cl (stereo not drawn) |  | 9.41 µM (active)
10 | CCCCCCCCCCCCCCCCCC(=O)OCC(CC)CCCC (stereo not drawn) | inactive | 
11 | BrC1CCC(Br)C(Br)CCC(Br)C(Br)CCC1Br (stereo not drawn) |  | 3.29 µM (active)
12 | C=C(C)C(=O)O[C@H]1C[C@@H]2CC[C@@]1(C)C2(C)C | inactive | 
13 | CC1CCC(C(C)CS)CC1S (stereo not drawn) | inactive | 
14 | N#Cc1ccc(CC(=NNC(=O)Nc2ccc(OC(F)(F)F)cc2)c2cccc(C(F)(F)F)c2)cc1 | inactive | 
15 | CCCCC(CC)COCCC#N (stereo not drawn) | inactive | 
16 | O=C(O)C[C@H](O)C[C@H](O)/C=C/c1c(C2CC2)nc2ccccc2c1-c1ccc(F)cc1 |  | 0.498 µM (active)
17 | O=C(O)c1cn(C2CC2)c2cc(N3CCNCC3)c(F)cc2c1=O | inactive | 
18 | CC(C)(COC(=O)c1ccccc1)COC(=O)c1ccccc1 | inactive | 
19 | CCn1c2ccccc2c2cc(N)ccc21 | inactive | 

Row | SMILES | outcome | AC50
20 | CCCCC(CC)COC(=O)/C=C\C(=O)OCC(CC)CCCC (stereo not drawn) | inactive | 
21 | Cc1ccc2n[nH]nc2c1 | inactive | 
22 | c1ccc2c(c1)c1cccc3ccc4cccc2c4c31 | inactive | 
23 | O=C1OC2(c3cc(Br)c(O)c(Br)c3Oc3c2cc(Br)c(O)c3Br)c2c(Cl)c(Cl)c(Cl)c(Cl)c21 | inactive | 
24 | Cc1ccc(Nc2ccc(O)c3c2C(=O)c2ccccc2C3=O)cc1 | inactive | 
25 | O=[N+]([O-])c1cc(C(F)(F)F)ccc1Cl | inactive | 
26 | CC(=O)/C=C/C1=C(C)CCCC1(C)C | inactive | 
27 | c1ccc2sc(SN(C3CCCCC3)C3CCCCC3)nc2c1 |  | 6.26 µM (active)
28 | O=C=NC1CCC(CC2CCC(N=C=O)CC2)CC1 (stereo not drawn) | inactive | 
29 | C#C[C@]1(O)CC[C@H]2[C@@H]3CCC4=Cc5oncc5C[C@]4(C)[C@H]3CC[C@@]21C | inactive | 
30 | O=P(c1ccccc1)(c1ccccc1)c1ccccc1 | inactive | 
31 | O=C1CCCCCCCCCCCCCCO1 |  | 20 µM (active)
32 | CCc1c(C)cc(N)c(CC)c1N | inactive | 
33 | CCCCCCCCCC=O | inactive | 
34 | CC(C)Oc1ccccc1O | inactive | 
35 | C=C[Si](OCC)(OCC)OCC | inactive | 
36 | CC(=O)Nc1ccccc1O | inactive | 
37 | CC(C)c1ccc(C(C)C)cc1 | inactive | 
38 | CC(=O)O[C@]1(C(C)=O)CC[C@H]2[C@@H]3C[C@H](C)C4=CC(=O)CC[C@]4(C)[C@H]3CC[C@@]21C | inactive | 
